Shiga toxin inh = inhibitors of Shiga toxin in Vero cells. Vero cells, Shiga toxin protein synthesis inhibition reporter. inhibition, % at 38.7 µM. 9.2% of 290,000 active; in the data active = inhibition mostly above about 28%, no sharp cut-off; inactive = mostly below about 43%
HCV inh = inhibitors of hepatitis C virus infection; Huh7.5.1 HCVcc-Cre infection, luciferase reporter, 44 h; Potency, µM (highest dose often 41.8 µM), most hits filed as inhibitors; 3.4% of 340,000 active; AID 651820
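1,000 cells/well; 4 h culture; + compound; + HCVcc-Cre (~0.5 moi); 44 h; luciferase substrate, RT 15 min; read 15 sec.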
Pf growth 96h = inhibits malaria parasite growth, 96 h | Potency, µM (titrated, usually from 28.7 µM), most hits filed as inhibitors | 6.9% of 320,000 active | P. falciparum luciferase reporter growth, 96 h
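Parasite growth measured via integrated firefly luciferase reporter in P. falciparum. Infected erythrocytes at 2% hematocrit, 0.05% parasitemia final were treated 96 hours at 37 C under 5% CO2, and luminescence was read.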
CHX counter = counter-screen hit for Shiga toxin inhibitors, cycloheximide. cell reporter, cycloheximide protein synthesis inhibition counterscreen. max response, %. 12% of 300,000 active. AID 2314; in the data active = max response mostly above about 13%, no sharp cut-off; inactive = mostly below about 14%; note: read at 38.3 µM for the half of the compounds with a filed dose
HCMV inh = blocks human cytomegalovirus replication. HFF cells, HCMV-luciferase reporter, 72 h; hits give low values. AID 1259415. activity change, negative = inhibition, % at 57.5 µM. 4.5% of 410,000 active; in the data active = activity change below about -60%; inconclusive = no clear call, values can overlap the other calls; inactive = above about -39%
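After 16 h attachment at 37C, HFF cells received test compound and HCMV-luciferase (1 PFU/cell); reporter luminescence read 72 h later, data normalized against buffer-only and known inhibitor Salinomycin.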
Pf growth 48h = P. falciparum growth inhibition at 48 hours (one generation). P. falciparum luciferase growth in erythrocytes, 48 h. Potency, µM (top dose mostly 28.7 µM), hits mostly inhibitors. 5.9% of 310,000 active. AID 504832
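Read-out is firefly luciferase luminescence from an integrated reporter in P. falciparum, so falling signal marks reduced parasite growth. Infected erythrocytes were at 2% hematocrit and 0.1% parasitemia (final) in Albumax-supplemented RPMI 1640.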
Of the large screens only hits and unclear results are named; the others gave an inactive call; ! = not confirmed by another sample. Rows were chosen to be rich in hits. Some 21% of all compounds tested hit in one or more screens of this group. Unless noted, calls come from the whole dose curve; as a rule, active = well fitted inhibition curve with a large enough effect; inconclusive = small, poorly fitted or top-dose-only effect, or another doubt; inactive = no such curve, though single readings can be large or run the other way.

Nc1nc2ccc(OC(F)(F)F)cc2s1	Shiga toxin inh 67, Pf growth 96h inconclusive, CHX counter 59
Clc1ccc(NCc2nnc3n2CCCCC3)cc1	HCMV inh -99 (no result: Pf growth 96h)
CCn1c(O)c(N=NC(=O)CNc2ccc(C)cc2)c2ccccc21	none
CCc1ccc2c(c1)c(=O)c(S(=O)(=O)c1ccccc1)cn2CC(=O)Nc1cc(C)ccc1C	none (no result: Shiga toxin inh, HCV inh, Pf growth 96h, CHX counter, Pf growth 48h)
COc1ccc(-c2csc3ncnc(N4CCN(CCO)CC4)c23)cc1	none
COc1cccc(NC(=S)NC(=O)Cc2ccccc2)c1	none (no result: Shiga toxin inh, Pf growth 96h, CHX counter, Pf growth 48h)
CCOC(=O)Nc1ccc2c(c1)N(C(=O)CN(CC)CC)c1ccccc1CC2	Pf growth 96h inconclusive, Pf growth 48h inconclusive
Cc1ccc(CNC(=O)CCC(=O)c2cccs2)cc1	none (no result: Pf growth 48h)
COc1ccc(-c2ccc3c(c2)c(C#Cc2ccsc2)c(-c2cc(OC)cc(OC)c2)n3C)cc1	none (no result: Shiga toxin inh, Pf growth 96h, CHX counter, Pf growth 48h)
Cc1nnc(N/N=C/c2c[nH]c3ccccc23)[nH]c1=O	none
CCOC(=O)c1ccccc1NC(=S)N1CCN(C2CCCCC2)CC1	none
Cc1ccnc(NC(=O)C2CCC(CNc3c(N4CCCC4)c(=O)c3=O)CC2)c1 (centres undefined)	HCMV inh -75
COc1ccc(-c2csc3ncnc(N4CCN(c5ccccc5OC)CC4)c23)cc1	HCV inh 11µM, Pf growth 96h inconclusive, Pf growth 48h 5.9µM
O=C(/C=C/Nc1ccccc1Oc1ccccc1)c1ccco1	Shiga toxin inh 119.0, HCV inh inconclusive, Pf growth 96h inconclusive, CHX counter 51.5, Pf growth 48h 10.4µM
COc1ccccc1C1CCN(Cc2cccc3ccccc23)CC1	HCV inh 7.9µM, Pf growth 96h inconclusive (no result: Pf growth 48h)
Cc1nc2ccc(NC(=O)Cc3ccsc3)cc2s1	CHX counter 28 (no result: Pf growth 48h)
CC(C(=O)O)n1nnc2ccccc21 (centres undefined)	none
CCC(CO)Oc1cc(NC(=O)c2ccccc2)c2ncn(C(C)C)c2c1 (centres undefined)	HCV inh inconclusive, Pf growth 96h inconclusive, Pf growth 48h inconclusive (no result: Shiga toxin inh, CHX counter)
CC(C)CNC(=S)NNC(=O)c1ccco1	none
CCn1c(CNc2ccc(Cl)cc2)nnc1SCCN1CCCCC1	HCV inh inconclusive, HCMV inh -106, Pf growth 48h inconclusive
CCn1c(-c2ccc(-c3ccccc3)cc2)c[nH]c1=S	HCV inh 10µM, Pf growth 96h 4.65µM (no result: Pf growth 48h)
CC(C)(C)CN1CCN(Cc2nc(-c3ccc(F)cc3)cs2)CC1CCO (centres undefined)	HCV inh 2.2µM, HCMV inh -64, Pf growth 48h inconclusive (no result: Shiga toxin inh)
Cc1cc(C(C)c2ccccc2)c(O)c(CN2CCOCC2)c1C (centres undefined)	Pf growth 48h 1.9µM
COc1ccccc1Cn1c(/C=C/c2ccccc2)nc2ccccc21	Shiga toxin inh 87, HCV inh 10µM, Pf growth 96h inconclusive, CHX counter 74, Pf growth 48h inconclusive
CCOC(=O)CC1COCCN1C(=O)c1ccc2oc(Cc3ccccc3)nc2c1 (centres undefined)	Shiga toxin inh 62.1, CHX counter 48.2
COCCNC(=O)c1cc2c(c(-c3cccc(-c4cc5ccccc5o4)c3)n1)[C@H](CCO)N(S(=O)C(C)(C)C)C2 (some centres undefined)	none (no result: Shiga toxin inh, HCV inh, Pf growth 96h, CHX counter, Pf growth 48h)
CC(=O)c1ccc(NS(=O)(=O)c2cc(-c3cc(C)no3)ccc2C)cc1	none (no result: Shiga toxin inh, HCV inh, Pf growth 96h, CHX counter, Pf growth 48h)
CC(C)(C)c1cc(C(=O)N/N=C/c2ccco2)n[nH]1	CHX counter 33
COC(=O)c1cc(C)nc2c1C(=O)C(=O)C=C2N1CCOCC1	HCV inh 2.5µM, HCMV inh -93, Pf growth 48h 13µM
COCCN1Cc2cccc(C(=O)NC(C)CCc3ccco3)c2C1=O (centres undefined)	none
Cc1ccc(-c2cnc(C(O)c3ccc(Cl)c(Cl)c3)[nH]2)cc1 (centres undefined)	none (no result: Shiga toxin inh, HCV inh, Pf growth 96h, CHX counter, Pf growth 48h)
Cc1nc(SCC(=O)Nc2ccc(F)cc2)c(C#N)c(C)c1CC(=O)c1ccc(Br)cc1	Pf growth 96h inconclusive (no result: Pf growth 48h)
COc1cc(C(C[N+](=O)[O-])c2c(-c3ccccc3)cc3ccccn23)cc(OC)c1OC (centres undefined)	Pf growth 96h 11.7µM, HCMV inh inconclusive (no result: Pf growth 48h)
Cc1c(C(=O)OC/C(O)=C(\C#N)c2nc3ccccc3[nH]2)oc2ccc(Br)cc12	Pf growth 96h inconclusive
CCOc1ccc2nc(N3CCCC(C(=O)Nc4cccc(Cl)c4C)C3)sc2c1 (centres undefined)	none (no result: Shiga toxin inh, HCV inh, Pf growth 96h, CHX counter, Pf growth 48h)
O=C(O)CCSc1ncnc2sc(-c3ccccc3)cc12	HCMV inh inconclusive
Cc1cc(N/N=C/c2c[nH]c3ccccc23)c2ccccc2n1	none
O=c1cc(-c2ccncc2)oc2ccccc12	HCV inh inconclusive, HCMV inh inconclusive (no result: Pf growth 48h)
CC(C)c1ccc(/C=C/C(=O)Nc2ccc(CN3CCOCC3)cc2)cc1	HCV inh 2.2µM, Pf growth 96h inconclusive, HCMV inh inconclusive, Pf growth 48h inconclusive
O=C(c1ccccc1)c1nc2ccccc2n(CCCn2c(=O)c(C(=O)c3ccccc3)nc3ccccc32)c1=O	Pf growth 96h inconclusive, Pf growth 48h 3.7µM
Cc1onc(-c2ccccc2)c1C(=O)Nc1ccc(S(=O)(=O)N2CCCC2)cc1	CHX counter 19
CCOC(=O)c1ccc(N2C(=O)c3n[nH]c(-c4cccs4)c3C2c2ccc(C)cc2)cc1 (centres undefined)	none (no result: Shiga toxin inh, HCV inh, Pf growth 96h, CHX counter, Pf growth 48h)
O=C(NN=C1CCCC1)c1cc(Cl)cc(Cl)c1O	Pf growth 96h inconclusive
CC(Oc1ccccc1)C(=O)Nc1cccc(-c2cn3cccnc3n2)c1 (centres undefined)	none (no result: Shiga toxin inh, HCV inh, Pf growth 96h, CHX counter, Pf growth 48h)
O=C(CN1CCOCC1)Nc1ccc(-c2nc3ccccc3[nH]2)cc1	Shiga toxin inh 75.9, CHX counter 26.6
CN(C)CCCOc1c2ccccc2n(Cc2ccccc2)[n+]1[O-]	none (no result: HCV inh, Pf growth 96h, HCMV inh, Pf growth 48h)
O=C(/C=C/c1ccccc1)NC(=S)Nc1ccc(CN2CCOCC2)cc1	HCMV inh -76

High-throughput results deposited in PubChem by National Center for Advancing Translational Sciences (NCATS).
